Our source for the outcome and AC50 values is PubChem BioAssay (EPA / NIEHS).

Experiment [1] can be described thus: ATG_GRE_CIS: Attagene CIS-FACTORIAL HepG2 Assay for human Glucocorticoid Response Elements (GRE) (AID 2282947). The note with it: HepG2 GRE cis-reporter, Attagene multiplex mRNA; actives raise or lower the signal. Summed up: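 Reporter transcripts read by RT-PCR with capillary electrophoresis fluorescence after a 24 h chemical exposure of HepG2 cells transiently transfected with multiple cis-element reporter units. Gain or loss fitted against DMSO.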

The nature of experiment [2]: ATG_ISRE_CIS: Attagene CIS-FACTORIAL HepG2 Assay for human Interferon Regulatory Factor 1 (IRF1) binding to an Interferon-Stimulated Response Element (ISRE) (AID 2282948). The settings on record: HepG2 ISRE cis-reporter (Attagene), mRNA transcription readout; actives raise or lower the signal. Summed up: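 Endogenous transcription factor activity read as reporter transcript abundance via RT-PCR and capillary electrophoresis. HepG2 cells transiently transfected, 24 h chemical exposure. Gain or loss fitted against DMSO baseline.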

Experiment [3] in a line: ATG_M_32_CIS: Attagene CIS-FACTORIAL HepG2 Assay for M32 Transcription Factor (Internal Marker) (AID 2282949).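 Further: background control marker of the multiplexed CIS panel rather than a real target.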 The settings on record: HepG2 Attagene cis-factorial M32 reporter, mRNA; actives raise or lower the signal. Summed up:
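HepG2 human liver cells transiently transfected with cis-promoter-driven multiple reporter transcription units, dosed 24 h. Reporter mRNA quantified by RT-PCR, FAM-labelled primer extension, HpaI digest and capillary electrophoresis; bidirectional fit versus DMSO baseline.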

Experiment [4] in a line: ATG_M_06_CIS: Attagene CIS-FACTORIAL HepG2 Assay for M06 Transcription Factor (Internal Marker) (AID 2282950). The settings on record: HepG2 Attagene CIS-FACTORIAL M06 internal marker reporter; actives raise or lower the signal. Put shortly: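 Serves as a background control readout. Transfected HepG2 exposed to compounds for 24 h, then reporter transcripts quantified by fluorescent RT-PCR and capillary electrophoresis. Both directions fitted against DMSO baseline.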

Experiment [5] has as its target Hypoxia-inducible factor 1-alpha (Homo sapiens) (UniProt Q16665). The experiment in a line: ATG_HIF1a_CIS: Attagene CIS-FACTORIAL HepG2 Assay for human Hypoxia Inducible Factor 1 (HIF1A) (AID 2282951). The settings on record: HepG2 Attagene cis-factorial HIF1a reporter transcription; actives raise or lower the signal. Summed up:
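Measures endogenous transcription-factor activity through cis-regulated reporter mRNA in HepG2. Cells dosed 24 h; transcripts quantified by RT-PCR with 6-FAM-labelled products separated by capillary electrophoresis; DMSO serves as negative control.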

Experiment [6] deals with Hepatocyte nuclear factor 6 (Homo sapiens) (UniProt Q9UBC0). The experiment is described as follows: ATG_HNF6_CIS: Attagene CIS-FACTORIAL HepG2 Assay for human Hepatocyte Nuclear Factor 6 (HNF6) (AID 2282952). The settings on record: HepG2 Attagene cis-factorial HNF6 reporter transcription; actives raise or lower the signal. Summed up: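 First, HepG2 cells were transfected with the multiplexed cis reporter library and dosed with chemical for 24 h. Next, RNA was reverse-transcribed, PCR-amplified and fluorescently labelled. Finally, HpaI-digested fragments were read by capillary electrophoresis.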
Hepatocyte nuclear factor 6 (Homo sapiens), sequence (Q9UBC0 whole entry, looked up, the tested form may be a part): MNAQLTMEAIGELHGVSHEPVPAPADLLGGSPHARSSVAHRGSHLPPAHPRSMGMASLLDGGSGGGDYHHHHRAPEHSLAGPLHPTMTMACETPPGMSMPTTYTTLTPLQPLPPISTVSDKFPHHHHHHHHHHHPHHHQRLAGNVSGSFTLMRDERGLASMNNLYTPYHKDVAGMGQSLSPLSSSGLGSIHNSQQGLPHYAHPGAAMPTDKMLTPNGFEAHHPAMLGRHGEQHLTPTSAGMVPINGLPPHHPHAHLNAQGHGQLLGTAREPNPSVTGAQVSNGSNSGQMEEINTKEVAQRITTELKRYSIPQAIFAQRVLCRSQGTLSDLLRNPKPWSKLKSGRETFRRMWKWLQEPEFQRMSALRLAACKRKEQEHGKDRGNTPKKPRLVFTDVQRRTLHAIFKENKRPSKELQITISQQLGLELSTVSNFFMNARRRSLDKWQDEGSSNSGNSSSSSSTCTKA

Experiment [7] deals with Heat shock factor protein 1 (Homo sapiens) (UniProt Q00613). The experiment is described as follows: ATG_HSE_CIS: Attagene CIS-FACTORIAL HepG2 Assay for human Heat Shock Transcription Factor 1 (HSE) (AID 2282953). The note with it: HepG2 HSE cis-reporter, Attagene RNA transcription; actives raise or lower the signal. Put shortly:
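Endogenous transcription factor activity in transiently transfected HepG2, read as reporter mRNA by RT-PCR with fluorescent capillary electrophoresis after 24 h. Gain or loss of signal fitted versus DMSO baseline.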

Experiment [8] can be described thus: ATG_MRE_CIS: Attagene CIS-FACTORIAL HepG2 Assay for human Metal Responsive Element (MRE) (AID 2282954). The note with it: HepG2 MRE cis-reporter transcription, Attagene multiplex; actives raise or lower the signal. Summed up: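 Endogenous MRE-dependent transcription read as reporter mRNA in transiently transfected human HepG2 cells at 24 h. RNA reverse-transcribed, PCR-amplified, labelled and resolved by capillary electrophoresis; gain or loss relative to DMSO.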

In experiment [9] the target is Paired box protein Pax-6 (Homo sapiens) (UniProt P26367). The experiment in a line: ATG_Pax6_CIS: Attagene CIS-FACTORIAL HepG2 Assay for human Paired Box 6 (PAX6) (AID 2282956). The note with it: HepG2 CIS-FACTORIAL PAX6 reporter transcription, RNA readout; actives raise or lower the signal. Put shortly: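 Read-out is reporter transcript level, measured by RT-PCR with fluorescent primer extension and capillary electrophoresis after 24 h dosing of transfected HepG2 cells. Activity in either direction fitted relative to DMSO control.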
Paired box protein Pax-6 (Homo sapiens), sequence (P26367 whole entry, looked up): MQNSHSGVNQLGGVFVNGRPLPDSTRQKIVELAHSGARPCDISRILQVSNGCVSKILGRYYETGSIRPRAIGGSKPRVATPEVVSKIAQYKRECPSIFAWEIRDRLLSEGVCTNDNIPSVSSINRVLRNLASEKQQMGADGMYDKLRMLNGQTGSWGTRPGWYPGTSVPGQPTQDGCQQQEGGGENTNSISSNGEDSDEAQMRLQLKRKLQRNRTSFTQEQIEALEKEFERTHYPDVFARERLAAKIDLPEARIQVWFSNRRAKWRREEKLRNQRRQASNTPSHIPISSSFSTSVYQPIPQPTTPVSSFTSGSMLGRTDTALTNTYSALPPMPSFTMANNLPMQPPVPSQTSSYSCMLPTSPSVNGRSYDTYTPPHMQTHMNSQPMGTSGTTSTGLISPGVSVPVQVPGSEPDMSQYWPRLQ

A short description of experiment [10]: ATG_PXRE_CIS: Attagene CIS-FACTORIAL HepG2 Assay for human Pregnane X Receptor Element (PXRE) (AID 2282957). The settings on record: HepG2 Attagene CIS-FACTORIAL PXRE reporter, mRNA; actives raise or lower the signal. Put shortly:
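After a 24 h chemical incubation, total RNA from transfected HepG2 cells was reverse-transcribed and reporter cDNA amplified, FAM-labeled, HpaI-digested and sized by capillary electrophoresis. DMSO served as baseline for bidirectional curve fitting.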

Experiment [11] in a line: ATG_PPRE_CIS: Attagene CIS-FACTORIAL HepG2 Assay for human Peroxisome Proliferator-activated Response Element (PPRE) (AID 2282958). The settings on record: HepG2 PPRE cis-element reporter, Attagene transcription factor profiling; actives raise or lower the signal. Summed up: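 Cells are first transfected transiently with the multiplexed reporter library, then dosed for 24 h. Total RNA is reverse-transcribed, amplified, fluorescently end-labeled and HpaI-cut before capillary electrophoresis; activity is fitted bidirectionally against DMSO controls.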

The nature of experiment [12]: ATG_RORE_CIS: Attagene CIS-FACTORIAL HepG2 Assay for human RAR-related Orphan Receptor Element (RORE) (AID 2282959). The settings on record: HepG2 Attagene cis-factorial RORE reporter, mRNA; actives raise or lower the signal. Summed up: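 Cells were HepG2 carrying transfected cis-regulated reporter constructs, dosed for 24 hours. Total RNA was reverse-transcribed and reporter cDNA amplified, fluorescently labeled and sized by capillary electrophoresis. Activity was fitted bidirectionally relative to DMSO.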

Experiment [13] is described as follows: ATG_Sox_CIS: Attagene CIS-FACTORIAL HepG2 Assay for human SRY-box transcription factor (SOX) (AID 2282960). The note with it: HepG2 Attagene cis-factorial SOX reporter, mRNA; actives raise or lower the signal. Summed up: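 Transient MRTU transfection of HepG2; 24 h compound incubation; TriZol RNA, oligo(dT) RT, PCR, 6-FAM primer extension, HpaI cut, CE. Bidirectional fit, DMSO = baseline.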

For experiment [14], the target named is Transcription factor Sp1 (Homo sapiens) (UniProt P08047). The experiment is described as follows: ATG_Sp1_CIS: Attagene CIS-FACTORIAL HepG2 Assay for human Specificity Protein 1 (Sp1) (AID 2282961). The settings on record: HepG2 Sp1 cis-reporter transcription, actives raise or lower the signal. Put shortly: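 Endogenous Sp1 activity was gauged in human liver HepG2 cells bearing transfected reporter units under a cis-regulating promoter. After 24 h dosing, reporter mRNA was quantified by RT-PCR with capillary electrophoresis, and activity fitted bidirectionally versus DMSO.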
Transcription factor Sp1 (Homo sapiens), sequence (P08047 whole entry, looked up): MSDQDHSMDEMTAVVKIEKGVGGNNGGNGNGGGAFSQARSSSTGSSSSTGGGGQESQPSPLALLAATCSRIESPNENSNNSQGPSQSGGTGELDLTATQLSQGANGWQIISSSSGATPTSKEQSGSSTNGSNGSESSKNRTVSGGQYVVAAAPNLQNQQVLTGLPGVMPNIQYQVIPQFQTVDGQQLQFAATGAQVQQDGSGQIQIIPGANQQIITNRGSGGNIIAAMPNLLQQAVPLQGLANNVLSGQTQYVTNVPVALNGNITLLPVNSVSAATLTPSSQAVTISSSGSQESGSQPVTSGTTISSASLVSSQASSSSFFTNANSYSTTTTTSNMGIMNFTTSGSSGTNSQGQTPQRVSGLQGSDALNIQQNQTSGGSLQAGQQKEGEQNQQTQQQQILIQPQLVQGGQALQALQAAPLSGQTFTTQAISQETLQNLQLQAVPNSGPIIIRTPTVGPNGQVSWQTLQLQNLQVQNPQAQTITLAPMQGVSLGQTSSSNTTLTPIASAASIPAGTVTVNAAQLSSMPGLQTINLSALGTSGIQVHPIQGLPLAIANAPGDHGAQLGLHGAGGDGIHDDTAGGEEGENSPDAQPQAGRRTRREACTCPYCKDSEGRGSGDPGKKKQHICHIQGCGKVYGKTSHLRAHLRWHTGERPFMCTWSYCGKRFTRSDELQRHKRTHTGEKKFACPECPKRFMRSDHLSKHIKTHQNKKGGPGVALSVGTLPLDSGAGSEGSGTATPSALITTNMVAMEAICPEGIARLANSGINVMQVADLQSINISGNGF

Experiment [15] in a line: ATG_SREBP_CIS: Attagene CIS-FACTORIAL HepG2 Assay for human Sterol Regulatory Element Binding (SREBP) (AID 2282962). The settings on record: HepG2 Attagene cis-factorial SREBP reporter, mRNA; actives raise or lower the signal. Summed up: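 Endogenous SREBP activity read as cis-element-driven reporter transcript in transiently transfected HepG2, 24 h post-dosing; quantified via RT-PCR plus capillary electrophoresis of fluorescent fragments. Gain or loss of signal fitted relative to DMSO baseline.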

Experiment [16] has as its target Signal transducer and activator of transcription 3 (Homo sapiens) (UniProt P40763). The experiment in a line: ATG_STAT3_CIS: Attagene CIS-FACTORIAL HepG2 Assay for human Signal Transducer and Activator of Transcription 3 (STAT3) (AID 2282963). The settings on record: HepG2, Attagene cis-factorial STAT3 reporter transcription; actives raise or lower the signal. Put shortly: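 Readout is reporter transcript quantified by RT-PCR and capillary electrophoresis, with 6-FAM primer extension and HpaI digestion. Total RNA is taken 24 h after dosing transiently transfected HepG2 carrying cis-regulated reporter units. Bidirectional fit against DMSO.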

Experiment [17] in a line: ATG_TA_CIS: Attagene CIS-FACTORIAL HepG2 Assay for human TA Basal Promoter (AID 2282964). The settings on record: HepG2 Attagene CIS-factorial TA basal promoter reporter; actives raise or lower the signal. Put shortly: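 Background-control readout: TA basal promoter reporter mRNA, fitted in both directions relative to DMSO. Measured by RT-PCR and capillary electrophoresis 24 hours after treating HepG2 human liver cells transiently carrying multiplexed cis-regulated reporter constructs.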

Experiment [18] can be described thus: ATG_PBREM_CIS: Attagene CIS-FACTORIAL HepG2 Assay for human Phenobarbital-responsive Enhancer Module (PBREM) (AID 2282955). The note with it: HepG2 PBREM cis-reporter, Attagene multiplexed transcription; actives raise or lower the signal. Summed up: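 Fluorescence of labelled reporter cDNA fragments, resolved by capillary electrophoresis, gives mRNA induction in transfected HepG2 cells treated for 24 h; DMSO serves as negative control and baseline.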

The nature of experiment [19]: ATG_TCF_b_cat_CIS: Attagene CIS-FACTORIAL HepG2 Assay for human T-Cell-Factor with beta-catenin (TCF/b-cat) (AID 2282965). The note with it: HepG2 TCF/beta-catenin cis-reporter transcription, actives raise or lower the signal. Put shortly:
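Measured: reporter mRNA in HepG2 transiently transfected with cis-promoter reporter units, 24 h after chemical addition. Fitting was bidirectional, DMSO as negative control.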

Each structure is given as a SMILES string. Active and inactive are the calls of the source. How the source made its calls: active means hit-call score of the fitted dose curve at least 0.9, where 1 is the maximum; inactive means score below 0.9.

Hypoxia-inducible factor 1-alpha (Homo sapiens), sequence (Q16665 whole entry, looked up): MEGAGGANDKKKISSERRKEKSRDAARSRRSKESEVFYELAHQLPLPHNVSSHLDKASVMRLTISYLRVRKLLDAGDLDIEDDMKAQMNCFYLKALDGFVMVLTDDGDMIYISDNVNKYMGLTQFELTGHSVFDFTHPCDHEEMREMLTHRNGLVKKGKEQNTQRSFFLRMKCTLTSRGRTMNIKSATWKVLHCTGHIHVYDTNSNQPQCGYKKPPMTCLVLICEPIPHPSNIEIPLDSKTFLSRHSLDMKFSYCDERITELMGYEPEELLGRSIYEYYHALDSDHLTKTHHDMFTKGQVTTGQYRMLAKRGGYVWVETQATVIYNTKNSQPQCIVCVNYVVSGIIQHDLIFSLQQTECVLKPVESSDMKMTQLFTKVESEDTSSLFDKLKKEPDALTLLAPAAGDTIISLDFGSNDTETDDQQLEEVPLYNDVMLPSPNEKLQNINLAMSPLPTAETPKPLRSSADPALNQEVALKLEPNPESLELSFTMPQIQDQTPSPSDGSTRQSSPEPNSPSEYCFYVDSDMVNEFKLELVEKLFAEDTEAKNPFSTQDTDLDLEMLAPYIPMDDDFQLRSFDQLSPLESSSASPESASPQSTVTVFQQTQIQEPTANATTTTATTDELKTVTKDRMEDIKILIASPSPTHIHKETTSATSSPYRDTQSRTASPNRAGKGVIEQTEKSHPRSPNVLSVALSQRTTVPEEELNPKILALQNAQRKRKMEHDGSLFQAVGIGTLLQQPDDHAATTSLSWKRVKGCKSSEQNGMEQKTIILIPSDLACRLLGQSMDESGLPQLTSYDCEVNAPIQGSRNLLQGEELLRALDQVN
Signal transducer and activator of transcription 3 (Homo sapiens), sequence (P40763 whole entry, looked up): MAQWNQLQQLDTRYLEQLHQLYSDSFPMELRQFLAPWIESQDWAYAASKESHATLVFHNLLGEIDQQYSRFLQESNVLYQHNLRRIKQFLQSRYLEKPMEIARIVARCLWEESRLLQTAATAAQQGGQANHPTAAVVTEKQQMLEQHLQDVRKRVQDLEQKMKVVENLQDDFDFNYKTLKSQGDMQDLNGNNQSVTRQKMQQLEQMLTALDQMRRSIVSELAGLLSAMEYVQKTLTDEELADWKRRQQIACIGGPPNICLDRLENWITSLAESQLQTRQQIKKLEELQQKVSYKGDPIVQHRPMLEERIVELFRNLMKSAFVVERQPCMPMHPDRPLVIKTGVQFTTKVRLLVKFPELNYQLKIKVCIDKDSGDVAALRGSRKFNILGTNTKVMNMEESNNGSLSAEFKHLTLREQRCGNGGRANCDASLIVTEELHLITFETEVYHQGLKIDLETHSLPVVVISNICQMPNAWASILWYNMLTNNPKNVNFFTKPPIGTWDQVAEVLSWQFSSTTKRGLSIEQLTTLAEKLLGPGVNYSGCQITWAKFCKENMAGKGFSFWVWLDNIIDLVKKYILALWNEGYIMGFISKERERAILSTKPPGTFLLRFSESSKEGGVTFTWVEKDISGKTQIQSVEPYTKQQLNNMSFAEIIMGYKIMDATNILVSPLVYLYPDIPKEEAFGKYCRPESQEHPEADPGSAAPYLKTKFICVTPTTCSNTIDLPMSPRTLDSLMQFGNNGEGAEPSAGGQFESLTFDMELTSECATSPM
Heat shock factor protein 1 (Homo sapiens), sequence (Q00613 whole entry, looked up): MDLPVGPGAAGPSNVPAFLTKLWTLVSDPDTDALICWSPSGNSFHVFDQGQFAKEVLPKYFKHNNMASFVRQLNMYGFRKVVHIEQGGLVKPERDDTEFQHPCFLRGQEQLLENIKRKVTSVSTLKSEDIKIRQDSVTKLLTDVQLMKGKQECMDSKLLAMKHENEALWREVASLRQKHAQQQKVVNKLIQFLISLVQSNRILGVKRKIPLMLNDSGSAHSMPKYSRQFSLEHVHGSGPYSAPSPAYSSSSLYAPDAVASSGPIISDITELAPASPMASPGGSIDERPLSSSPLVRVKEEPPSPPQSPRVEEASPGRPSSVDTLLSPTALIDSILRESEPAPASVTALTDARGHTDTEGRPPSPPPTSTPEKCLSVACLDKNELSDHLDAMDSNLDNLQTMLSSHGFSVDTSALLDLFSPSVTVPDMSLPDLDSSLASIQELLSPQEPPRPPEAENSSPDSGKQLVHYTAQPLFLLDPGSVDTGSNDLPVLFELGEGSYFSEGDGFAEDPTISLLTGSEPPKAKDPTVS

In the case of `O=C(O)c1cccc([N+](=O)[O-])c1`, the result in experiment [1], in experiment [2], in experiment [3], in experiment [4], in experiment [5] and in experiment [6] was inactive. For the same compound, the call in experiment [7], in [8], in experiment [9], in experiment [10], in experiment [11] and in experiment [12] was inactive. Besides, the compound was classed as inactive in experiment [13], in [14], in experiment [15], in experiment [16] and in experiment [17].
As for `NC(=O)Nc1ccc(Cl)cc1`, the call in experiment [1], in experiment [2], in experiment [3], in experiment [4], in [5] and in [6] was inactive. In addition, the compound was classed as inactive in [7], in experiment [8], in experiment [18], in experiment [9], in experiment [10] and in experiment [11]. Further, the call in experiment [13], in experiment [14], in experiment [15], in [16], in experiment [17] and in [19] was inactive.
In the case of `CCCCCCCCCCCCCOS(=O)(=O)O`, the compound was called inactive in [1], in experiment [2], in experiment [3], in experiment [4], in [5] and in experiment [6]. In addition, the outcome in experiment [7], in experiment [8], in experiment [9], in [10], in [12] and in experiment [13] was inactive. In addition, the result in experiment [14], in experiment [15], in experiment [16], in experiment [17] and in experiment [19] was inactive. In addition, the AC50 (usually the concentration at which the activity in the assay is half-maximal) in experiment [11] was 7.4 µM (active).
For `OCCOCCOCCOCCO`, the result in [1], in experiment [2], in experiment [3], in [4], in experiment [5] and in experiment [6] was inactive. For the same compound, the outcome in experiment [8], in experiment [9], in experiment [12], in experiment [13], in experiment [14] and in experiment [15] was inactive. Further, the outcome in experiment [16] and in experiment [17] was inactive. Moreover, the AC50 in [7] was 57.2 µM (active); in [10], 29.4 µM (active).
